Hits are enriched below; roughly 3% of the tested compounds scored in any of these assays.
ALOX12 inhib: 12-hLO (ALOX12) enzyme inhibition. P18054. purified 12-hLO, xylenol orange hydroperoxide absorbance. Potency, µM (highest dose often 57.1 µM), for inactives: at the top dose activity change, negative = inhibition, hits mostly inhibitors. actives 0.12% (n = 150,000). AID 1452; note: potency is the fitted concentration of half-maximal effect; nearly all actives have a fitted effect of over 55% in size
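Lipoxygenase turnover measured by absorbance at 573 and 405 nm after Fe-XO development. Human 12hLO 150 nM, arachidonate 40 uM, pH 7.0 Hepes buffer with detergent; 15 min compound preincubation, 30 min reaction.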
PNC inhibitor: inhibitors of perinucleolar compartment assembly; PC3M PTB-GFP, PNC prevalence imaging, 16 h; hits give low values; activity change (PNC), negative = inhibition, % at 10 µM; actives 3.1% (n = 140,000); AID 2417;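 active = readout at or below -70, meaning at least 70% loss of cells showing the perinucleolar compartment, a nuclear body marking cancer cells; inconclusive = readout between -30 and a set limit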;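 note: plate controls were DMSO wells for no effect and camptothecin positive control wells for full effect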
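Read-out is percentage of cells bearing a perinucleolar compartment, from automated 20x imaging of fixed, Hoechst-stained PC3M PTB-GFP cells. Cells were seeded 4 h, then exposed 16 h to compound (23 nl of library stock) in duplicate plates.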
IMPase inh: cell-permeable inhibitors of inositol monophosphatase (IMPase) | P97697 | CHO-M1 cells, IP1 accumulation, HTRF TR-FRET ratio | inhibition (IP1 accumulation), % at 46.1 µM | 120,000 tested, under 10 active | AID 901; active = well fitted curve in the direction sought with a large enough effect in the signal ratio, not every such curve was filed as active; inconclusive = small, poorly fitted or top-dose-only effect, or a change in a side signal; inactive = no such curve, though single readings can be large or run the other way; the % refers to the signal ratio;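 note: cells stimulated with carbachol in lithium chloride buffer; plate controls were DMSO basal wells for no effect and reference inhibitor wells for full effect; higher means more IMPase inhibition seen as more IP1 and lower FRET ratio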
Target sequence (P97697 whole entry, looked up): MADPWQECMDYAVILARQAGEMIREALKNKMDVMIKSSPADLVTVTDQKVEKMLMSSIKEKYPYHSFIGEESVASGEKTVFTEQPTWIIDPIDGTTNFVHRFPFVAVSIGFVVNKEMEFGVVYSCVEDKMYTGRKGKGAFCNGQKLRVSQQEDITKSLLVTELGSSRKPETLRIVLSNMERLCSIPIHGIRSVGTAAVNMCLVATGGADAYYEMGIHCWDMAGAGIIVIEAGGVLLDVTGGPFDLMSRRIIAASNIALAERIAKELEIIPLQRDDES
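CHO-M1, 2000 cells/well, cultured 16–30 h; cpd up to 46 uM; carbachol (50 uM solution, stimulation buffer w/ 50 mM LiCl, pH 7.4), 30 min 37C; IP-One TR-FRET, 10 min RT; Ex 320/Em 665, 620; Hill-fit AC50.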
ALOX15B inhib: inhibitors of human 15-lipoxygenase 2 (ALOX15B). actives 0.56% (n = 110,000). O15296. Potency, µM (series often up to 57.1 µM), for inactives: top-dose activity change, negative = inhibition, usual class: inhibitors. purified 15hLO-2, xylenol orange hydroperoxide absorbance. AID 881; note: potency is the fitted concentration of half-maximal effect; nearly all actives have a fitted effect of over 60% in size
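Purified human 15hLO-2 (50 nM) preincubated 15 min with compound, then 45 uM arachidonic acid for 90 min at RT in 25 mM Hepes pH 7.5, 0.01% Triton X-100. Hydroperoxide detected by Fe-xylenol orange; 573/405 nm absorbance ratio.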
An asterisk follows results filed as active; ? = inconclusive; nt = not tested or not shown; [ ] = remark or other dose. Unless noted, calls come from the whole dose curve; as a rule, active = well fitted curve in the direction sought with a large enough effect; inconclusive = small, poorly fitted or top-dose-only effect, or another doubt; inactive = no such curve, though single readings can be large; an effect the other way counts as inactive or inconclusive. Unless noted, % is set by controls: 0 for no effect and ±100 for the full control effect.

SMILES	ALOX12 inhib	PNC inhibitor	IMPase inh	ALOX15B inhib
C=CCn1c(SCC(=O)Nc2c(C)n(C)n(-c3ccccc3)c2=O)nc2sc(C)c(-c3ccccc3)c2c1=O	-4.1%	?	3.8	-10.8%
Cc1cc(-n2nc(C)cc2C)n2nc(C)c(-c3ccc(Cl)cc3)c2n1	-1.4%	47.3	2.6	-4.6%
O=C(Cn1cnc2sc(-c3ccccc3)cc2c1=O)NCc1ccco1	-2.6%	-90.2*	-6.8	?
CC(C)(C)C(=O)n1nc(-c2ccccc2)oc1=O	0.6%	-109.0*	nt	nt
Fc1ccc(-c2cc(C(F)(F)F)nc(NCc3cccs3)n2)cc1	-5.6%	-113.4*	nt	nt
Cc1cc(NS(=O)(=O)Cc2ccccc2)cc(C)c1OCC(=O)N1CCOCC1	3.1%	-95.7*	8.1	-6.1%
COc1ccc(NC(=S)N(CCCN2CCCCC2)Cc2cccs2)cc1	2.5%	-105.0*	nt	nt
O=C(/C=C/c1ccc(O)c(O)c1)O[C@@H](C(=O)O)[C@@H](OC(=O)/C=C/c1ccc(O)c(O)c1)C(=O)O	-7.9%	nt	nt	9.3%
NC(=O)CN1CCOCCOCCN(CC(N)=O)CCOCCOCC1	4.4%	-105.7*	-1.6	nt
CCCCN1CSC(=S)N(Cc2ccccc2)C1	3.1%[11.4 µM]	nt	nt	-11.5%[11.4 µM]
Cc1c(Cl)cccc1NC(=S)N(CCCN1CCOCC1)Cc1cccs1	7.8%	?	nt	nt
CCOC(=S)N/C(=N\S(=O)(=O)c1ccccc1)c1ccccc1	-4.0%	-100.0*	12.5	nt
Fc1ccccc1-c1nc(-c2ccccc2)no1	-1.3%	-100.0*	-7.4	nt
Cc1ccccc1Nc1c(-c2ccc(O)cc2)nc2c(C)cccn12	nt	nt	-15.2	nt
CCOC(=O)c1[nH]c(C)c(C(=O)Nc2cc(OC)ccc2OC)c1C	3.1%	-107.5*	1.1	1.5%[2.29 µM]
CCOC(=O)c1oc2ccccc2c1CN1CCN(c2ccccc2)CC1	-6.7%	?	6.6	26.6%
COc1ccc(-c2nnc(SCC(=O)c3ccc(C)o3)o2)cc1	1.9%	-118.9*	6.3	nt
CC(C)N(C(=O)CSc1nnc(CNc2ccc(F)cc2)o1)C(C)C	-6.9%	-100.0*	-2.2	nt
CCc1nc2ccccc2c(=O)n1NC(=O)c1c(O)c2cccc3c2n(c1=O)CCC3	-2.7%	-83.4*	-2.2	25.6%
O=C(NCc1ccc2c(c1)OCO2)c1ccc(CS(=O)(=O)c2ccc(Br)cc2)o1	-11.9%	-87.1*	9.2	1.0%
C/C(CC(=O)N(C(C)C)C(C)C)=N\NC(=O)c1ccccc1Br	4.2%	33.6	nt	nt
O[Si@](CCCN1CCCCC1)(c1ccc(F)cc1)C1CCCCC1	12.8%	nt	14.4	34.7%
CCN(CC)c1ccc(NC(=O)/C=C\c2ccccc2Cl)cc1	1.9%	-81.0*	2.8	-5.0%
Cn1c(-c2cccc3ccccc23)n[nH]c1=S	-0.2%	12.4	nt	nt
O=C(NC1=NCCS1)C12CC3CC(C1)CC(C(=O)NC1=NCCS1)(C3)C2	2.7%	25.3	-0.5	5.2%[2.29 µM]
SMILES	ALOX12 inhib	PNC inhibitor	IMPase inh	ALOX15B inhib
CCc1cccc(CC)c1NC(=O)C1CN(S(=O)(=O)c2ccccc2)CCN1S(=O)(=O)c1ccccc1 (configuration not stated)	-1.7%	-111.0*	-3.9	nt
COCCN(C(=O)Cn1nnc2ccccc21)C(C(=O)NC1CCCCC1)c1ccc(OC)cc1OC (configuration not stated)	5.5%	-18.7	7.8	nt
O=c1cc(-c2ccccc2)[nH]c2cc(Cl)ccc12	-0.4%[0.00818 µM]	-118.9*	nt	-3.0%[0.0915 µM]
O=C(O)CCC(=O)N1N=C(c2c(-c3ccccc3)c3cc(Cl)ccc3[nH]c2=O)CC1c1ccco1 (configuration not stated)	2.5%	28.6	nt	nt
COC(=O)Cc1nnc(NC(=O)c2ccccc2)s1	-6.6%	-94.7*	1.6	-10.5%
COC(=O)N1C2(C=CC1(C)C(=O)NCc1ccc(N(C)C)cc1)CCCCC2 (configuration not stated)	4.6%	nt	nt	1.4%
S=c1[nH]nc(-c2cccnc2)n1-c1ccccc1	0.8%	-87.8*	6.1	nt
CC(=O)Nc1ccc(N/C=C/C(=O)c2ccco2)cc1	-10.3%	?	3.2	1.1%
CC(=O)NC(=S)Nc1sc2c(c1C#N)CCCCC2	-2.0%	-115.2*	-3.9	nt
Cc1ccccc1N1C(=O)C(Cl)=C(N2CCN(c3ccccc3)CC2)C1=O	-12.2%	-84.9*	9.5	-29.5%
CC#CCN1c2ccccc2[C@]23C[C@@H](C(=O)OC)N(S(=O)(=O)c4ccc(C(F)(F)F)cc4)C2=NC(C(=O)OC)=C(C(=O)OC)[C@H]13	2.0%[11.4 µM]	nt	nt	nt
COc1ccc(-c2nnc(SCC(=O)N3c4ccccc4Sc4ccccc43)o2)cc1	5.3%	-100.0*	-2.5	nt
COc1ccc(NS(=O)(=O)c2cc(OC)ccc2NC(=O)c2cc(C)oc2C)cc1	?	-100.4*	-6.8	-15.7%
C=CCOc1ccc(/C=C/C(=O)Nc2ccc(C(=O)NC)cc2)cc1	-2.7%	?	nt	nt
CCCC(C(=O)Nc1nccs1)c1ccccc1 (configuration not stated)	-0.7%	33.6	1.0	44.5%
CCC/C=C(\CCC)C(NC(=O)c1ccccc1)c1ccccc1 (configuration not stated)	-2.1%	nt	nt	12.6%
CCCCC[C@H](O)/C=C/C1=C(CCCCCCC(=O)O)C(=O)CC1	-4.7%	-114.6*	nt	nt
CCCOC(=O)c1c(NC(=O)CCCn2nc([N+](=O)[O-])cc2C)sc(C(=O)OC)c1C	0.3%	-119.3*	-7.1	nt
CCC(C)NC(=O)CN(c1ccc(OC)cc1)S(=O)(=O)c1ccc(NC(C)=O)cc1 (configuration not stated)	0.6%	-126.9*	-6.5	-5.0%
COC(=O)C1=C(Cn2cnc3ccccc32)NC(=O)NC1c1cc(C)ccc1C (configuration not stated)	6.4%	-103.4*	16.8	2.1%
O=C(NCc1ccc2c(c1)OCO2)c1ccc(CS(=O)(=O)c2cccc(C(F)(F)F)c2)o1	-13.3%	-22.8	-12.9	-5.1%
Cc1nn(C)c(C(=O)NNC(=S)Nc2ccc(F)cc2)c1[N+](=O)[O-]	3.1%	-1.8	-5.4	-0.2%
CCc1ccc(-c2nc(C(N)=O)c3[nH]c(=O)n(-c4ccccc4OC)c3n2)cc1	-2.6%	-105.8*	9.9	-1.5%
CC(C)C1Oc2ccccc2N(CC(=O)N(Cc2ccccn2)C2CC2)C1=O (configuration not stated)	3.4%	-100.0*	-1.1	nt
COc1ccccc1-c1cc(NCc2ccccc2)ncn1	nt	nt	nt	-8.2%
O=C(Cc1ccccc1)Nc1ccccc1CO	-1.0%	8.1	3.8	3.6%
CCNc1ncc2nc(-c3ccc(F)cc3)c(=O)n(CCc3ccccc3)c2n1	nt	nt	nt	-1.4%
CCCCCCn1c(CN2CCCCC2CC)nc2c1c(=O)n(C)c(=O)n2C (configuration not stated)	-2.6%	?	-6.0	5.8%
CCCCC1(CCCC)NC(=S)N(Nc2ccc(C)cc2)C1=O	-8.2%	-90.0*	6.7	-7.4%
COCCN(C(=O)Cn1nnc2ccccc21)C(C(=O)NC1CCCC1)c1ccc(OC)cc1OC (configuration not stated)	1.7%	-87.8*	?	nt

Source: PubChem BioAssay (National Center for Advancing Translational Sciences (NCATS))
